Data published in PubChem BioAssay AID1347423 (Functional Genomics Laboratory (NCATS/FGL), 2020).
Among all 52,000 sequences or so, about 210 (0.4%) were called active. Many of the other results were omitted from the sample, so actives are more common in it than they were. Values without a mark were called inactive.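 The calls were made as follows: active = gene whose silencing raises cell survival under the drug, median off-target-corrected z-score across its silencing RNAs 2 or more; inactive = the rest.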

Test: Resistance to Poly (ADP-Ribose) Polymerase inhibitor: Gene Identification via Genome-wide siRNA Screen
Conditions: mouse BRCA2 R2336H ES cells, olaparib, CellTiter-Glo viability; stronger effect = higher value
Summary of the method: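 Genome-wide siRNA screen (3 siRNAs/gene, 20 nM) in mouse ES cells carrying hypomorphic BRCA2 R2336H; olaparib 500 nM added 48 h post-transfection, CellTiter-Glo viability 72 h later. Normalized to plate-median negative control; MAD z-scores, gene median, seed-adjusted.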

Question: Which z-score does the source give for GCCGACGUAGUGACAUUCUTT against Crybb3 here?
Answer: The z-score was -1.17.

Question: Which z-score does the source give for GGUACUGGAGAAAGUCAAGTT against Pik4cb here?
Answer: Its z-score is 0.097.

Question: Which z-score does the source give for GUUUUCUUGAGACAGUUAATT against 1810008A14Rik here?
Answer: Its z-score is -0.106.

Question: For GGGAGCUCCAUUUAAAUUATT against A230103N10Rik, which z-score is on record?
Answer: The z-score was 0.137.

Question: For GGAUGGUGACAUGAAAAUCTT against Ifng, which z-score is on record?
Answer: The z-score was -0.37.

Question: For “GGAAUACUUAUAGCUGACUTT against Rdhe2”, which z-score is on record?
Answer: Its z-score is 0.32.

Question: With GGCACCUAACGACUUCAACTT against Pygm as the sequence, how does the z-score read?
Answer: Its z-score is 0.366.

Question: For “GCCCAUAACAAAACAUCUATT against Mcpt5”, which z-score is on record?
Answer: The z-score was 1.1.

Question: With GGAACAGGACUUUUGAUAATT against 2700050F09Rik as the sequence, how does the z-score read?
Answer: Its z-score is 1.03 (active).

Question: For “GCGCAAAGGUGAAACGUAGTT against E030011O05Rik”, which z-score is on record?
Answer: Its z-score is -0.0435.

Question: With “GGAAACUUCUGCACUUGGGTT against 4930474M22Rik” as the sequence, how does the z-score read?
Answer: Its z-score is 1.02.

Question: Which z-score does the source give for GGGAAUCGGCCUGAAGAAATT against Arl6ip5 here?
Answer: Its z-score is -0.707.

Question: Which z-score does the source give for GAUUCCACGCCAAUUCAUCTT against Ccl3 here?
Answer: The z-score was -1.53.

Question: Which z-score does the source give for GGUUGCUUGGAAUUAAAAGTT against Klhl1 here?
Answer: Its z-score is 1.01 (active).

Question: For CCCGGAACUUAACUCUGUATT against LOC381438, which z-score is on record?
Answer: The z-score was -0.264.

Question: For GCAUUCAUGAAAGUGUUAGTT against Olfr164, which z-score is on record?
Answer: The z-score was 1.23.

Question: For GCCGGUUUCAGUUAAAGAGTT against Pccb, which z-score is on record?
Answer: The z-score was 2.26.

Question: With “CCUCAAUUGCAUGUGACCUTT against Itgb1bp1” as the sequence, how does the z-score read?
Answer: Its z-score is -0.642.

Question: For CCUCGUUCAUACGACAGAATT against BC062951, which z-score is on record?
Answer: Its z-score is -0.447.

Question: For GGAACGAGACUCAUCUUCUTT against Cic, which z-score is on record?
Answer: The z-score was 1.35 (active).

Question: Which z-score does the source give for “GGAUGAUUUCCAGAGAGUATT against Rdh5” here?
Answer: The z-score was -1.33.

Question: For GGUGUUCGGUGUCCUGGAATT against Pctp, which z-score is on record?
Answer: Its z-score is -1.75.

Question: Which z-score does the source give for CCAAUUCUCGAAUCAUUGCTT against Olfr561 here?
Answer: Its z-score is -0.382.

Question: For GGAGUUGAAGUUUGUGACATT against Acpp, which z-score is on record?
Answer: The z-score was 2.3 (active).

Question: With “GCCCAAUAUACUCUAAGGGTT against Cdh20” as the sequence, how does the z-score read?
Answer: The z-score was 0.338.

Question: For “GGAGAGGAAUGGUGUGUUATT against 4931428D14Rik”, which z-score is on record?
Answer: Its z-score is -0.16.

Question: With “CCUACUACCUCUGUCAACATT against Nme4” as the sequence, how does the z-score read?
Answer: The z-score was 1.46.

Question: For “GGUGAAGCUGAAACAACAUTT against BC020002”, which z-score is on record?
Answer: The z-score was 0.323.

Question: Which z-score does the source give for GCCACCCACCUAAAAUCAATT against BC025872 here?
Answer: The z-score was 0.573.

Question: Which z-score does the source give for GGCAUCCGUGUGUCUCUAGTT against 5730457F11Rik here?
Answer: The z-score was -2.13 (active).

Question: Which z-score does the source give for “CCGUAUCCGGCAUUGGAUUTT against Mrps16” here?
Answer: Its z-score is 0.345.

Question: With GCCUACAGAGUCUUAGUUATT against 2400003B06Rik as the sequence, how does the z-score read?
Answer: The z-score was 0.0277.

Question: With GGAAAGUGGUUUUGUCCACTT against Ing5 as the sequence, how does the z-score read?
Answer: Its z-score is 1.74.

Question: With CCACGUGUUUGCAUUCAAATT against Gdd1 as the sequence, how does the z-score read?
Answer: Its z-score is 0.222.

Question: Which z-score does the source give for GCCCUCAGGUGGUUCUUAATT against C030036P15Rik here?
Answer: The z-score was -1.76.

Question: Which z-score does the source give for GGACUAUCAGGACCUUUUUTT against Dnajb3 here?
Answer: The z-score was -1.77.

Question: Which z-score does the source give for “GCAGGGACCGUCUAUAACUTT against Ptprb” here?
Answer: Its z-score is -0.654.

Question: Which z-score does the source give for CCCUUCACAACUUCUUAAUTT against Olfr872 here?
Answer: The z-score was 0.609.

Question: For UAGCCAUCGCUCUUUCUUATT against Olfr594, which z-score is on record?
Answer: The z-score was -0.973.

Question: With GCCCGCUCUCGGAUUUUGATT against Htr1b as the sequence, how does the z-score read?
Answer: The z-score was 2.87 (active).

Question: For GGAUGCUCUCUUAAAUGGATT against AI595338, which z-score is on record?
Answer: The z-score was -0.0806.

Question: With GGUUUUAGAAGGGAAACAUTT against Ppp2r2c as the sequence, how does the z-score read?
Answer: The z-score was -0.761.

Question: Which z-score does the source give for CCAACUAUAACUCAGUCACTT against Ebf1 here?
Answer: Its z-score is 0.374.

Question: For GGCCGAGUACAAACGUGGATT against AU019532, which z-score is on record?
Answer: Its z-score is 0.561.

Question: For “GGAUUCGAUUCUUCCAAAATT against Peli2”, which z-score is on record?
Answer: The z-score was -1.02.

Question: With “GGUUGCAUCACAGCGUAUATT against Plekhe1” as the sequence, how does the z-score read?
Answer: Its z-score is 0.0124.

Question: With GGGUUUCUGUUUGAUUCCATT against Gria1 as the sequence, how does the z-score read?
Answer: Its z-score is 1.91 (active).

Question: For “GGGAGAAUUACCAAGAUCUTT against Elac1”, which z-score is on record?
Answer: The z-score was 2.5.

Question: With “GGAUGUGGACUCAAAGAAATT against 1110001E17Rik” as the sequence, how does the z-score read?
Answer: The z-score was 1.9 (active).

Question: For GGAGAGUACUAAAUUUAAGTT against 4833418A01Rik, which z-score is on record?
Answer: The z-score was 0.0243.
